The text below walks through data of PubChem BioAssay.

SMILES strings stand for the structures.

This test relates to Human papillomavirus type 1a protein E7 (residues 44-93). In words: small molecules binding HPV E7 44-93 – biochemical, small-molecule microarray, residues 44-93, 635 nm fluorescence, primary screen (AID 1108).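 Note: E7 fragment applied at 1 µg/mL in TBST for 1 h at 4 C; score combines spot fluorescence with its signal to noise ratio.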 As to conditions: fluorescence 635 nm, higher = more signal.
Take `NC(=O)NCC#Cc1ccc2c(c1)[C@]1(C(=O)N2)[C@H](C(=O)Nc2nc3ccccc3s2)[C@H]2C(=O)O[C@H](c3ccccc3)[C@H](c3ccccc3)N2[C@@H]1c1ccc(OCCO)cc1`: the composite z-score turned out to be 0.537.

Regarding `CC(C)C(=C=CC[C@@H](O)c1ccccc1OCCO)C[C@@H](O)c1cc(Cl)cc(Cl)c1O`, the composite z-score was 1.48. For the molecule `COC(=O)[C@@H]1N=C(c2ccc(OCCCO)cc2)O[C@@H]1c1ccccc1CN=[N+]=[N-]`, the composite z-score turned out to be 1.41.

On to `COc1cc2c(cc1O)C(C1CC1)N(Cc1ccc([N+](=O)[O-])o1)CC2` (configuration not stated), for which the composite z-score was found to be 1.29.

The molecule `COc1ccc(NN2C(C(O)c3cc(C(F)(F)F)cc(C(F)(F)F)c3)C=CC3C(=O)N(C4CCCCC4)C(=O)C32)cc1` (configuration not stated) came in with a composite z-score of 0.258. Under `C=CCC(OC(C)=O)[C@@H]1[C@@H](N(Cc2ccc(-c3ccccc3)cc2)C(=O)c2ccc(-c3ccccc3)cc2)c2cc(OCCCO)ccc2N1C(=O)c1ccc2ccccc2n1` (some centres not stated) stands 0.0942; under `O=C(NCC(F)(F)F)[C@@H]1c2ccccc2C(=O)N(CC23CC4CC(CC(C4)C2)C3)[C@H]1c1ccc(CO)cc1`, 1.02.
